Measured values reported in PubChem BioAssay.
The source made the active and inactive calls.

Experiment: growth modulation of vineyard yeast isolate – strain RM11-1a, OD600, basal, 24 h, primary screen (AID 1177);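 further: cultures grown under basal conditions with no added stressor; test concentration not given here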
Conditions: S. cerevisiae RM11-1a growth, OD600, 24 h; higher = more signal, called active from +8 up or from −8 down

z-score, inactive:
COCC(=C=CC[C@H](O)c1ccc(OCCO)cc1)C[C@H](O)COCc1ccccc1 -1.3
O=C1NC(=O)C2C1C=CC(C(O)c1cc(C(F)(F)F)cc(C(F)(F)F)c1)N2Nc1ccc(Cl)cc1Cl (stereo not given) 1.1
COC(=O)[C@H](Cc1ccccc1)N1CC(/C=C/C2CC2)=C[C@@H]1[C@@H](O)Cc1ccccc1 0.385
NC(=O)NCC#Cc1ccc2c(c1)[C@]1(C(=O)N2)[C@H](C(=O)Nc2nc3ccccc3s2)[C@H]2C(=O)O[C@H](c3ccccc3)[C@H](c3ccccc3)N2[C@@H]1c1ccc(O)cc1 5.05
O=C1O[C@@H](c2ccccc2)[C@@H](c2ccccc2)N2[C@@H](c3ccc(O)cc3)[C@]3(C(=O)Nc4ccc(C#CC5=CCCCC5)cc43)[C@@H](C(=O)N3CCN(c4ncccn4)CC3)[C@H]12 0.207
CC(=O)NCCCC[C@@H]1NC(=O)[C@@H]2C[C@H](C(=O)O)[C@H](c3ccc(O)cc3)N2C1=O 0.88
COc1cc(CO)cc(I)c1O[C@H]1C=C(C(=O)NCCO)C[C@@H](NCc2ccccc2F)[C@@H]1O 1.09
O=C1NCC(=O)N2[C@@H]1C[C@@H](C(=O)O)[C@H]2c1ccc(O)cc1 0.414
COC(=O)[C@@]1(Cc2ccc(F)cc2)[C@H]2c3cc(C(=O)N4CCCC4)n(CCF)c3C[C@H]2CN1C(=O)c1ccccc1 0.24
C[C@]1(C(=O)O)c2ccccc2C(=O)N(Cc2ccccc2)[C@H]1c1ccc(CO)cc1 1.91
